In one experiment the test system is IL-6-GFP PC-9GR. The experiment in a line: cell viability (CCK-8 OD) relative to DMSO control (fraction of control); higher = more viable cells. The following applies: compound concentration: 10 uM; treatment time: 48 h. An outline of the steps:
(§1)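 In 96-well plates, 3000 cells/well of PC-9 or PC-9GR lung cancer cells with lentiviral IL-6-GFP overexpression received each compound of a purchased 510-compound library at a final 10 μM for 48 h. Viability, measured by CCK-8 absorbance, is each well's optical density relative to the vehicle control well. Data come from two independent replicates.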

For the next experiment, the system named is IL-6-GFP PC-9. The description is as above. To be noted: compound concentration: 10 uM; treatment time: 48 h. An outline of the steps: as §1

± gives the standard deviation of the averaged measurements.

Consider `COc1ccnc(CS(=O)c2nc3ccc(-n4cccc4)cc3[nH]2)c1C` (stereo not drawn) [Ilaprazole], for which the cell viability was determined as 1.17 ± 0.38 in the experiment with IL-6-GFP PC-9GR and 1.29 ± 0.23 in the experiment with IL-6-GFP PC-9.
In the case of `Cc1ccc(C(=O)Nc2ccc(CN3CCN(C)CC3)c(C(F)(F)F)c2)cc1C#Cc1cnc2cccnn12`, the cell viability with IL-6-GFP PC-9GR came to 0.464 ± 0.3; in the experiment on IL-6-GFP PC-9, 0.378 ± 0.19.
For `CCCS(=O)(=O)Nc1ccc(F)c(C(=O)c2c[nH]c3ncc(-c4ccc(Cl)cc4)cc23)c1F` [Vemurafenib (PLX4032, RG7204)] the same measures were 1.06 ± 0.1 and 1.05 ± 0.15.
Turning to `CC(C(=O)[O-])c1cccc(Oc2ccccc2)c1.CC(C(=O)[O-])c1cccc(Oc2ccccc2)c1.[Ca+2]` (stereo not drawn) [Fenoprofen Calcium], the cell viability in the experiment on IL-6-GFP PC-9GR worked out at 1.26 ± 0.064; in the experiment with IL-6-GFP PC-9, 0.938 ± 0.013.
For `COc1ccc2cc1Oc1ccc(cc1)CC1c3cc(c(OC)cc3CCN1C)Oc1c(O)c(OC)cc3c1C(C2)N(C)CC3` (stereo not drawn) [Fangchinoline] the same measures were 1.18 ± 0.33 and 1.09 ± 0.13.
As to `Nc1nc(=S)c2[nH]cnc2[nH]1` [Thioguanine], the cell viability with IL-6-GFP PC-9GR is 1.37 ± 0.42; in the experiment on IL-6-GFP PC-9, 1.2 ± 0.061.
For `O=C(O)c1cc(-c2ccc(F)cc2F)ccc1O` [Diflunisal] the same measures were 0.789 ± 0.23 and 1.15 ± 0.15.
As for `COc1cc2c(Oc3ccc4[nH]c(C)cc4c3F)ccnc2cc1OCC1(N)CC1.Cl.Cl` [Anlotinib (AL3818) dihydrochloride], the cell viability was found to be 0.463 ± 0.024 in the experiment with IL-6-GFP PC-9GR and 0.575 ± 0.056 in the experiment on IL-6-GFP PC-9.
For `C/C=C1/C2C=C(C)CC1(N)c1ccc(=O)[nH]c1C2` (single isomer, unassigned; (-)) [(-)-Huperzine A (HupA)], the cell viability with IL-6-GFP PC-9GR was found to be 1.17 ± 0.37; in the experiment on IL-6-GFP PC-9, 1.29 ± 0.053.

Values taken from the supplement of paper PMC8866396.
